Results filed as inconclusive are left out. The source made the active and inactive calls. Unless noted, calls come from the whole dose curve; as a rule, active = well fitted curve in the direction sought with a large enough effect in the repeat runs; inconclusive = weak or mixed curves; inactive = no such curve, though single readings can be large; an effect the other way counts as inactive or inconclusive.
How the values were obtained:
[1] = qHTS assay to identify aromatase inhibitors - cell viability counter screen (AID 743084);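 note: cells stimulated with testosterone during compound exposure; nearly all actives have a fitted effect of over 55% in size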
[2] = qHTS assay to identify small molecule that activate the aryl hydrocarbon receptor (AhR) signaling pathway - cell viability counter screen (AID 743086);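 note: HepG2 liver cells carrying the AhR DRE luciferase reporter; series mostly up to about 70 µM; nearly all actives have a fitted effect of over 45% in size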
Summary of the method: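 HepG2-AhR-luc (HG2L7.5c1) cells, 4000/well, were preincubated 5 h at 37C, exposed to compound in qHTS format for 24 hr at 37C, then given CellTiter-Fluor for 30 min; viability was read as fluorescence in the reporter wells.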

[3] = target: Peroxisome proliferator-activated receptor gamma (Homo sapiens) (UniProt P37231); assay: qHTS assay to identify small molecule agonists of the peroxisome proliferator-activated receptor gamma (PPARg) signaling pathway (AID 743094; active = well fitted activation curve with a large enough effect in the signal ratio in the repeat runs, not every such curve was filed as active; the % refers to the signal ratio)
Peroxisome proliferator-activated receptor gamma (Homo sapiens), sequence (P37231 whole entry, looked up): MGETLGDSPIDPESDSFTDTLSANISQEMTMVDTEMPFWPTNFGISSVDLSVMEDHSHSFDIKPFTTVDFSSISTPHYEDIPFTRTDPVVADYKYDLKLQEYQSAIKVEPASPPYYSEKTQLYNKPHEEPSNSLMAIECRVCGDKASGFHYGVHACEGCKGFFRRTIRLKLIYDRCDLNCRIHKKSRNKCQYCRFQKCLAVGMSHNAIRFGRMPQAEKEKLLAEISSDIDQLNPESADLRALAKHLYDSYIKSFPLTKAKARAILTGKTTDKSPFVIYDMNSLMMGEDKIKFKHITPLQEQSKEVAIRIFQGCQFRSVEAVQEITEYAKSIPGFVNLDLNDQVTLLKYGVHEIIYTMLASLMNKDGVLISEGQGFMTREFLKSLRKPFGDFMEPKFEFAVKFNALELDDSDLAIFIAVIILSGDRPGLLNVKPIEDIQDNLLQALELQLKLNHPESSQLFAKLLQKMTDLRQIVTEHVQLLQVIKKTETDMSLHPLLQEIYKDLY
Summary of the method: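 Agonist activity was taken from a beta-lactamase reporter (FRET substrate, 1 h at room temperature) in HEK293H cells carrying a PPARg UAS-bla construct. Compounds in DMSO were incubated 17 h at 37C after a 5 h cell pre-incubation.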

[4] = target: Peroxisome proliferator-activated receptor gamma (Homo sapiens) (UniProt P37231); assay: qHTS assay to identify small molecule antagonists of the peroxisome proliferator-activated receptor gamma (PPARg) signaling pathway (AID 743191; calls by dose curve; note: series mostly up to about 63 µM; nearly all actives have a fitted effect of over 30% in size)
Summary of the method: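 GeneBLAzer PPARg UAS-bla HEK293H cells carrying a UAS-driven beta-lactamase reporter were plated at 3000 cells/well, preincubated 5 h at 37C, then given compound for 17 h at 37C; LiveBLAzer B/G FRET substrate was read after 1 h at room temperature.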

[5] = qHTS assay to identify small molecule antagonists of the peroxisome proliferator-activated receptor gamma (PPARg) signaling pathway - cell viability counter screen (AID 743194); note: nearly all actives have a fitted effect of over 55% in size
Summary of the method: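 PPARg-UAS-bla HEK293H cells were plated, rested 5 h at 37 C, then treated with compounds plus rosiglitazone (50 nM final) for 17 h at 37 C; viability was then read by CellTiter-Glo luminescence after 30 min at room temperature.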

[6] = qHTS assay for small molecule agonists of the antioxidant response element (ARE) signaling pathway (AID 743202; active = well fitted activation curve with a large enough effect in the signal ratio in the repeat runs, not every such curve was filed as active; the % refers to the signal ratio)
Summary of the method: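 Following a 16 h, 37 C exposure of reporter HepG2 cells (ARE-driven beta-lactamase, 2,000 cells/well) to compounds, FRET substrate was applied for 2 h at room temperature and fluorescence intensity recorded.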

[7] = qHTS assay for small molecule agonists of the antioxidant response element (ARE) signaling pathway - cell viability counter screen (AID 743203; calls by dose curve; note: nearly all actives have a fitted effect of over 55% in size)
Summary of the method: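 Viability counter screen: CellTiter-Glo luminescence, read after 30 min at room temperature, in ARE-bla HepG2 wells. Compound exposure lasted 16 h at 37C/5% CO2, following a 5 h pre-incubation of the cells after plating.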

[8] = qHTS assay for small molecule activators of the heat shock response signaling pathway - cell viability counter screen (AID 743209); note: nearly all actives have a fitted effect of over 50% in size
Summary of the method: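 Cytotoxicity counter screen run in the same wells as the heat-shock bla reporter assay: HeLa HSE-bla cells, 5 h compound exposure at 37 C, viability read by CellTiter-Glo luminescence.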

[9] = qHTS assay for small molecule activators of the heat shock response signaling pathway (AID 743210; active = well fitted activation curve with a large enough effect in the signal ratio in the repeat runs, with a control signal flat, not every such curve was filed as active; the % refers to the signal ratio; note: series mostly up to about 63 µM)
Summary of the method: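 Heat shock element–beta-lactamase HeLa reporter cells; qHTS with compounds for 5 h at 37 C; detection by FRET substrate fluorescence after 2.5 h at RT.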

[10] = qHTS assay to identify small molecule agonists of the peroxisome proliferator-activated receptor delta (PPARd) signaling pathway - cell viability counter screen (AID 743211); note: nearly all actives have a fitted effect of over 55% in size
Summary of the method: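 Counter screen for cytotoxicity run in parallel with the PPARd reporter screen. Beta-lactamase reporter HEK293H cells exposed to compounds 17 h; ATP-based CellTiter-Glo luminescence quantified viability.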

[11] = target: Peroxisome proliferator-activated receptor delta (Homo sapiens) (UniProt Q03181); assay: qHTS assay to identify small molecule agonists of the peroxisome proliferator-activated receptor delta (PPARd) signaling pathway (AID 743212; calls by dose curve)
Peroxisome proliferator-activated receptor delta (Homo sapiens), sequence (Q03181 whole entry, looked up): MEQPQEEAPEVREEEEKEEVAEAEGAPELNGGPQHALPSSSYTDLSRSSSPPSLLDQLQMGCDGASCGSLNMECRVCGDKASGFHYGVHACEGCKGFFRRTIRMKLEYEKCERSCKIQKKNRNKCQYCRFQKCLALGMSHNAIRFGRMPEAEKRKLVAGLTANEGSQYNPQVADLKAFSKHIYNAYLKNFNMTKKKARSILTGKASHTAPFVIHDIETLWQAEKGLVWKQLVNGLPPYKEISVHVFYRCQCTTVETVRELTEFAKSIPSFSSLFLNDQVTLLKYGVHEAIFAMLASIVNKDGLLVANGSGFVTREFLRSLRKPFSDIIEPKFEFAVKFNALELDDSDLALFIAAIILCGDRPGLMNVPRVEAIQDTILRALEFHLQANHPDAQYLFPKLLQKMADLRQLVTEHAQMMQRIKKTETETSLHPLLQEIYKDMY
Summary of the method: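 Beta-lactamase reporter read by fluorescence (LiveBLAzer B/G FRET, 2 h, room temperature). Test agents, in DMSO, incubated at 37 C with PPARd-bla HEK293H cells.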

[12] = qHTS assay to identify small molecule antagonists of the peroxisome proliferator-activated receptor delta (PPARd) signaling pathway - cell viability counter screen (AID 743213); note: nearly all actives have a fitted effect of over 50% in size
Summary of the method: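 HEK293H PPARd UAS-bla cells, 5 h pre-incubation, compound + L165041 300 nM final, 17 h 37 C; B/G FRET substrate 2 h RT; then CellTiter-Glo 30 min RT, luminescence.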

[13] = qHTS assay to identify small molecule agonists of the farnesoid-X-receptor (FXR) signaling pathway - cell viability counter screen (AID 743218); note: nearly all actives have a fitted effect of over 45% in size
Summary of the method: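 Viability counter screen in the same wells: CellTiter-Glo luminescence, 30 min room-temperature incubation, measured after the beta-lactamase read. Cells were GeneBLAzer FXR-UAS-bla HEK 293T, compound-treated 16 h at 37C.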

[14] = target: Vitamin D3 receptor (Homo sapiens) (UniProt P11473); assay: qHTS assay to identify small molecule agonists of the vitamin D receptor (VDR) signaling pathway (AID 743222; calls by dose curve)
Vitamin D3 receptor (Homo sapiens), sequence (P11473 whole entry, looked up): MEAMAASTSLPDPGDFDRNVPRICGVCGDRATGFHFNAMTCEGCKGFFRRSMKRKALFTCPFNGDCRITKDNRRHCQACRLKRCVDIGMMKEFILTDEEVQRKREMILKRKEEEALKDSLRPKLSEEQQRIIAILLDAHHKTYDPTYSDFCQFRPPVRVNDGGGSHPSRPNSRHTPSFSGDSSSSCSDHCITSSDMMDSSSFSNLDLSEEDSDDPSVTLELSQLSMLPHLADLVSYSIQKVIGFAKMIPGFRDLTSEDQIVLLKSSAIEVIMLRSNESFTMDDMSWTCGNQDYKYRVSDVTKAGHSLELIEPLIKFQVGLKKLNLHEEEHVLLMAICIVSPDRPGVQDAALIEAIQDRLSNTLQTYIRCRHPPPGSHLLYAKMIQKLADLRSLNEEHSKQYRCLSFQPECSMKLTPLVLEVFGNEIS
Summary of the method: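 Agonist mode, beta-lactamase reporter: fluorescence from LiveBLAzer B/G FRET substrate (2 h, room temperature) read after 16 h compound treatment at 37 C of VDR-bla cells, which were pre-incubated 4 h after seeding.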

[15] = target: Peroxisome proliferator-activated receptor delta (Homo sapiens) (UniProt Q03181); assay: qHTS assay to identify small molecule antagonists of the peroxisome proliferator-activated receptor delta (PPARd) signaling pathway (AID 743215; active = well fitted inhibition curve with a large enough effect in the signal ratio in the repeat runs, not every such curve was filed as active; the % refers to the signal ratio;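 note: cells stimulated with agonist L165041 at 300 nM final during compound exposure; series mostly up to about 62 µM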)
Summary of the method: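 Agonist L165041 (300 nM final) added with compound to PPARd-bla HEK293H UAS-bla reporter cells; 17 h incubation at 37 C. Read-out: LiveBLAzer FRET substrate, 2 h at room temperature, fluorescence intensity.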

[16] = qHTS assay to identify small molecule antagonists of the farnesoid-X-receptor (FXR) signaling pathway - cell viability counter screen (AID 743221; active = well fitted cell-killing curve with a large enough effect in the repeat runs, not every such curve was filed as active; note: nearly all actives have a fitted effect of over 50% in size)
Summary of the method: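 Multiplexed counter screen: viability of FXR-bla HEK 293T cells under agonist stimulation by chenodeoxycholic acid (50 uM, final) and test compound for 16 h at 37 C, measured by CellTiter-Glo luminescence in the reporter wells.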

[17] = target: Vitamin D3 receptor (Homo sapiens) (UniProt P11473); assay: qHTS assay to identify small molecule antagonists of the vitamin D receptor (VDR) signaling pathway (AID 743223; active = well fitted inhibition curve with a large enough effect in the signal ratio in the repeat runs, not every such curve was filed as active; the % refers to the signal ratio)
Summary of the method: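 Cells carrying a VDR-driven beta-lactamase reporter (VDR-bla) were co-treated with compound and 3 nM final 1alpha,25-dihydroxyvitamin D3 for 16 h at 37C; reporter activity was measured as FRET substrate fluorescence after 2 h at room temperature.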

[18] = target: Bile acid receptor (Homo sapiens) (UniProt Q96RI1); assay: qHTS assay to identify small molecule antagonists of the farnesoid-X-receptor (FXR) signaling pathway (AID 743217; active = well fitted inhibition curve with a large enough effect in the signal ratio in the repeat runs, not every such curve was filed as active; the % refers to the signal ratio)
Bile acid receptor (Homo sapiens), sequence (Q96RI1 whole entry, looked up): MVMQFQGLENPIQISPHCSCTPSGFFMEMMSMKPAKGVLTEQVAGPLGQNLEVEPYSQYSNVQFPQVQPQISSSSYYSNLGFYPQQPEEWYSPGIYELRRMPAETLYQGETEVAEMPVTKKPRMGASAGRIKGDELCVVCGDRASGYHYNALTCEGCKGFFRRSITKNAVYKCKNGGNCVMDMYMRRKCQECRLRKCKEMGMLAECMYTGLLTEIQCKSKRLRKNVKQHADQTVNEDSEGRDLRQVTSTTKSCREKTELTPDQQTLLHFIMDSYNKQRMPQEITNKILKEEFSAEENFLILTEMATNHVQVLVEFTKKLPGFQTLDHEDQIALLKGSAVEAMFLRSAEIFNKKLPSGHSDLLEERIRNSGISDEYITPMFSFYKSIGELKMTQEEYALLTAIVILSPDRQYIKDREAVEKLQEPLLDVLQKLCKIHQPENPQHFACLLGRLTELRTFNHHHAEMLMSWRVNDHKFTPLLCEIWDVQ
Summary of the method: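 Antagonist mode: chenodeoxycholic acid at 50 uM final stimulates a UAS-driven beta-lactamase reporter in HEK 293T FXR-bla cells during 16 h, 37C compound exposure. Read-out is FRET substrate fluorescence after 2 h at room temperature.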

[19] = target: Bile acid receptor (Homo sapiens) (UniProt Q96RI1); assay: qHTS assay to identify small molecule agonists of the farnesoid-X-receptor (FXR) signaling pathway (AID 743220; active = well fitted activation curve with a large enough effect in the signal ratio in the repeat runs, not every such curve was filed as active; the % refers to the signal ratio)
Summary of the method: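 FXR-UAS-bla HEK 293T cells carrying a UAS-driven beta-lactamase reporter were plated for 5 h at 37C/5% CO2, then exposed to DMSO-dissolved Tox21 10K compounds for 16 h at 37C. A LiveBLAzer B/G FRET substrate was loaded for 2 h at room temperature before fluorescence reading.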
% is set by controls: 0 for no effect and ±100 for the full control effect.

CCCOCCC
inactive: Potency [1] | outcome [2] | Potency [3] | Potency [4] | Potency [5] | Potency [6] | Potency [7] | outcome [8] | Potency [9] | Potency [10] | outcome [11] | Potency [12] | Potency [13] | outcome [14]

NC(Cc1ccc(F)cc1)C(=O)O (stereo not drawn)
inactive: activity change, negative = cytotoxicity [1] -2.35% [at 8.47 µM] | viability change, negative = cytotoxic [2] 2.78% [at 8.47 µM] | activation [3] 0.33% [at 7.08 µM] | ratio activity, negative = inhibition [4] 6.5% [at 5.95 µM] | activity change, negative = cytotoxicity [5] -1.09% [at 5.95 µM] | activation [6] -7.28% [at 8.36 µM] | viability change, negative = cytotoxic [7] -1.52% [at 8.36 µM] | activity change, negative = cytotoxicity [8] -7.91% [at 5.95 µM] | activity change, negative = cytotoxicity [10] -0.221% [at 5.95 µM] | activation [11] 5.3% [at 5.95 µM] | viability change, negative = cytotoxic [12] 5.29% [at 6.26 µM] | ratio activity, negative = inhibition [15] 5.05% [at 6.26 µM] | viability change, negative = cytotoxic [13] 4.49% [at 5.95 µM] | activity change, negative = cytotoxicity [16] -10% [at 5.95 µM] | activation [14] 5.15% [at 6.01 µM] | activity change, negative = inhibition [17] 0.285% [at 6.95 µM]

CC1=C(O)C(=O)OC1C (stereo not drawn)
inactive: Potency [1] | outcome [2] | Potency [3] | Potency [4] | Potency [5] | Potency [6] | Potency [7] | outcome [8] | Potency [9] | Potency [10] | outcome [11] | Potency [12] | outcome [15] | outcome [18] | Potency [13] | outcome [19] | outcome [16] | outcome [14] | outcome [17]

OCC(CBr)(CBr)CBr
inactive: Potency [1] | outcome [2] | Potency [3] | Potency [4] | Potency [7] | outcome [8] | Potency [9] | Potency [10] | outcome [15] | Potency [13] | outcome [16] | outcome [14]

O=C(Cl)c1cccc([N+](=O)[O-])c1
inactive: Potency [1] | outcome [2] | Potency [3] | Potency [4] | Potency [5] | Potency [6] | Potency [7] | outcome [8] | Potency [9] | outcome [11] | outcome [15] | outcome [18] | Potency [13] | outcome [19] | outcome [14]

OC[C@H]1O[C@@H](O[C@H]2[C@H](O)[C@@H](O)[C@H](O)O[C@@H]2CO)[C@H](O)[C@@H](O)[C@H]1O
inactive: Potency [1] | outcome [2] | Potency [3] | Potency [5] | Potency [6] | Potency [7] | outcome [8] | Potency [9] | Potency [10] | outcome [11] | Potency [12] | outcome [15] | outcome [18] | Potency [13] | outcome [19]

O=C(O[C@@H](C(=O)O)[C@@H](OC(=O)c1ccccc1)C(=O)O)c1ccccc1
inactive: Potency [1] | outcome [2] | Potency [3] | Potency [5] | Potency [6] | Potency [7] | outcome [8] | Potency [9] | Potency [10] | Potency [12] | outcome [15] | Potency [13]

CCN[C@H]1CN(CCCOC)S(=O)(=O)c2sc(S(N)(=O)=O)cc21
inactive: Potency [1] | outcome [2] | Potency [4] | Potency [5] | Potency [6] | Potency [7] | outcome [8] | Potency [9] | Potency [10] | outcome [11] | Potency [12] | outcome [15] | Potency [13] | outcome [16] | outcome [14] | outcome [17]

COC(=O)c1ccc2cc(C(=O)OC)ccc2c1
inactive: Potency [1] | outcome [2] | Potency [4] | Potency [7] | outcome [8] | Potency [10] | outcome [11] | Potency [13] | outcome [16]
